# This is a sample that favours compounds with a hit; in the whole collection about 12% have one here.
# KCC2 mod = modulates chloride dependent transport by human KCC2; B-score of Tl+ flux slope (higher = more flux/activation; lower = inhibition) at 10 µM; KCC2 cells, thallium flux FluoZin-2 fluorescence; hit rate 2.2% among 190,000;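 active = thallium flux slope and its plate-corrected score both differing from the plate sample mean at a set confidence after two filtering rounds, in either direction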;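 note: slope of fluorescence scaled to starting intensity during 10 to 20 s after thallium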
# ROMK mod = modulators of human ROMK potassium channel; hit rate 2% among 130,000; AID 1918; B-score at 10 µM; Tet-inducible ROMK, thallium flux fluorescence; actives lie on both sides;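 active = signal ratio slope over the read window, or its plate-corrected B-score, at least 3 SD from the plate mean, either direction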;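 note: B-score of the F/F0 ratio slope over 7 to 12 s after thallium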
# Target sequence (P48048 whole entry, looked up): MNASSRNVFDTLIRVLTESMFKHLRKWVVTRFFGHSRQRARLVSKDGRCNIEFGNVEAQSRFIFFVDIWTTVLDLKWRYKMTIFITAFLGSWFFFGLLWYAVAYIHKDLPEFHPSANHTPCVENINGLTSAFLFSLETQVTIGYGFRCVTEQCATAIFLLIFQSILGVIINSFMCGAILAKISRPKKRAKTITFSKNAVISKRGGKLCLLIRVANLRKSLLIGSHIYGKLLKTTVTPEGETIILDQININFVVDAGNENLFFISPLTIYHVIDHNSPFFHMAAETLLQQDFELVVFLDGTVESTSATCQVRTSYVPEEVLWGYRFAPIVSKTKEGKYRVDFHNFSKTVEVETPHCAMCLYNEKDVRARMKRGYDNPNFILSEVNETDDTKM
# WT yeast gro inh = growth inhibition of WT yeast, mitochondrial fusion screen. mitochondrial fusion phenotypic screen, WT strain. inhibition, % at 10 µM. hit rate 2.1% among 190,000. AID 1362; in the data active = inhibition above about 58%; tested in S. cerevisiae
# Ins promoter up = MIN6 insulin promoter up-regulation; MIN6 insulin promoter-GFP reporter, high-content imaging; stronger effect = higher value; z-score at 5 µM; hit rate 0.3% among 190,000; AID 1625;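 active = z-score above 3 at 5 µM with at least 500 cells counted in the well; inconclusive = wells under 500 cells, flagged as cytotoxic or low count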
# Insulin prom inh = TRM-6 insulin promoter activity inhibition | TRM-6 cells (human fetal islet line), insulin promoter-eGFP reporter, imaging; reporter expression induced with tamoxifen | inhibition, % at 2 µM | hit rate 0.9% among 130,000 | AID 1273;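 active = inhibition above the mean plus 3 SD, with well images judged a real hit on visual review, cut at about 60% in these data, passing the limit was not always enough; inconclusive = inhibition over the cutoff but images rejected on review; inactive = inhibition not above the cutoff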
# Lmaj promast = inhibitors of Leishmania major promastigote growth. inhibition, % at 10 µM. AID 1063. Leishmania major promastigotes, resazurin fluorescence viability. hit rate 9% among 200,000; in the data active = inhibition above about 50%;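 note: promastigotes grown with compound for 44 hours at 28 °C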
# KCC2 secondary = confirmation of human KCC2 transport modulators; HEK293-KCC2, thallium flux, FluoZin2 fluorescence; stronger effect = higher value; hit rate 15% among 3,700; shares compounds with KCC2 mod; normalised thallium flux (F/F0 slope) at 10 µM; AID 1713;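 active = thallium flux slope above the same plate's solvent-only control mean plus 3 SD; inconclusive = the two replicate wells disagree; inactive = no significant difference from solvent-only control wells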
# KCC2 bumet counter = bumetanide-insensitive thallium flux in KCC2 cells with ouabain, counter-screen; HEK293-KCC2 + bumetanide/ouabain, thallium flux FluoZin2; stronger effect = higher value; normalized thallium flux at 10 µM; AID 1714; hit rate 49% among 3,700; shares compounds with KCC2 mod;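 active = thallium entry rate above the same plate's blocked-transporter control wells by more than 3 SD; inconclusive = the two repeat wells disagree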;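 note: raw slope of fluorescence over initial fluorescence between 10 and 20 s after thallium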
# KCC2 secondary2 = confirmation of human KCC2 transport modulators; hit rate 23% among 3,700; HEK293-KCC2, thallium flux FluoZin2 fluorescence; actives lie on both sides; F/F0 rise rate, 10–20 s post-thallium; shares compounds with KCC2 mod; AID 1715; normalized thallium flux at 10 µM;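 active = thallium flux slope more than 3 SD above or below the plate's solvent-only control mean, mostly below; inconclusive = the two repeat wells disagreed; inactive = no significant shift from solvent-only controls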;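 note: raw slope with 0.1% DMSO as baseline and bumetanide as block control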
# HEK293 Tl flux = parental HEK flux effect, counter-screen | HEK293 parental cells, thallium flux FluoZin2, ouabain; baseline-ratio fluorescence slope, 10–20 s after thallium | hit rate 46% among 3,700 | thallium flux rate (normalised fluorescence) at 10 µM | AID 1716 | shares compounds with KCC2 mod;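 active = thallium flux rate significantly above the same plate's solvent-only control wells, beyond their mean plus 3 SD; inconclusive = the two replicate wells gave conflicting results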
# KCC2 retest ouab = KCC2 (human) modulation, ouabain retest. shares compounds with KCC2 mod. HEK293-KCC2, thallium flux FluoZin2 fluorescence; bidirectional: low = inhibitor, high = activator. raw Tl+ flux slope (below DMSO = inhibition, above = activation) at 10 µM. hit rate 48% among 3,700. AID 1717;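 active = thallium flux slope beyond 3 SD from same-plate DMSO control mean in most replicates, usually higher, sometimes lower; inconclusive = repeat tests gave conflicting results; inactive = no significant difference from controls in most replicates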;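 note: slope of initial-normalized fluorescence between seconds 10 and 20 after thallium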
# HEK counter2 = acts in parental HEK cells, second KCC2 counter-screen. shares compounds with KCC2 mod. HEK293 parental, thallium flux FluoZin-2 fluorescence slope. thallium flux slope at 10 µM. hit rate 33% among 3,700;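 active = thallium flux slope above the same plate's solvent-control mean plus 3 SD in both duplicate wells; inconclusive = duplicate wells that disagreed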;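 note: run without ouabain in cells lacking the KCC2 cotransporter; slope of fluorescence scaled to its starting value between 10 and 20 s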
# * marks the source's active call; other numbers are inactive results; ? = inconclusive; . = not tested or not shown.
SMILES,KCC2 mod,ROMK mod,WT yeast gro inh,Ins promoter up,Insulin prom inh,Lmaj promast,KCC2 secondary,KCC2 bumet counter,KCC2 secondary2,HEK293 Tl flux,KCC2 retest ouab,HEK counter2
CCCSc1nc(O)c(C2OC(=O)c3c2ccc(OC)c3OC)c(=O)n1C (stereo not given),1.7,0.35,-4,0.06,14,-4,.,.,.,.,.,.
C=CCNc1oc(COc2ccc(C)cc2)nc1C#N,.,.,9,2.2,.,4,0.008,0.0053,0.032,0.0074,?,0.011
O=C(CSc1ncccc1-c1nc2ccccc2[nH]1)N1CCN(c2ccccc2F)CC1,-4*,.,6,-0.62,14,12,0.006,0.005,0.025*,0.0072,?,0.0099
O=C(O)CN(c1ccc2c(c1)OCCO2)S(=O)(=O)c1ccccc1,0.78,.,-18,0.02,-18,-3,.,.,.,.,.,.
COc1ccc(Nc2nccc3c2nnn3C)cc1,0.84,1,24,.,.,2,.,.,.,.,.,.
CCN1CCN(C(c2ccccc2)c2nnnn2Cc2ccccc2)CC1 (stereo not given),-4.9*,-0.29,-16,.,-87,-3,0.014,0.0052,0.03,0.0073,0.016,0.0091
CCSc1nc2c(sc3ccccc32)c(=O)n1C(C)C,24*,0.41,58,-0.26,-27,-2,0.038*,0.12*,0.042*,0.055*,0.054*,0.021*
COc1cc(N/N=C(\C)c2ccc(O)c(C)c2)nc(-c2ccccc2)n1,-0.026,1.5,92,-0.51,.,9,.,.,.,.,.,.
COc1ccc(CCNC(=O)c2cc3sc(Cl)cc3n2C)cc1OC,-1.6,.,11,-0.73,.,-1,.,.,.,.,.,.
O=C(CCS(=O)(=O)c1ccc(Br)s1)NC1CCCC1,.,1.6,-7,.,4,-5,0.0064,0.0049,0.03,0.008,0.019,0.011
COc1ccccc1/C=C/C(=O)NCCC1=CCCCC1,-0.19,-0.066,7,-0.54,.,28,.,.,.,.,.,.
O=C(Nc1cccnc1)Nc1ccc2c(c1)OCO2,.,-0.026,-14,-0.44,-31,-3,0.0094,0.0061,0.029,0.0076,0.021,0.0093
CC1(C)CC(=O)C2=C(C1)Nc1ccccc1S2,0.53,.,.,-0.12,.,.,.,.,.,.,.,.
Cc1ccc(/C=N/n2cc(-c3ccccc3)[nH]c2=S)s1,33*,1.5,68*,.,0,25,0.024*,0.068*,0.037,0.056*,0.058*,0.019*
COc1cc2[nH]c(=O)c(C(=O)NCCCN3CCOCC3)c(O)c2cc1OC,1.6,0.56,-7,-0.08,.,31,.,.,.,.,.,.
COc1ccc(CCNC(=O)C2CCCN(S(=O)(=O)c3cccc4nonc34)C2)cc1OC (stereo not given),.,1.4,-15,-0.13,-3,2,0.0058,0.0053,0.032,0.0084,0.019,0.011
O=C(CCCc1c[nH]c2ccccc12)NCc1ccc2c(c1)OCO2,-4.5*,0.6,-26,-0.24,-10,30,0.0068,0.0065,0.028,0.0065,?,0.0098
COc1ccc(NC(=S)N2CCN(C/C=C/c3ccccc3)CC2)c(OC)c1,0.4,0.004,15,-0.99,0,42,.,.,.,.,.,.
O=C(/C=C/c1ccco1)NC(=S)Nc1ccccc1N1CCCC1,3.2*,-0.65,43,3.1*,5,31,0.012,0.028*,0.032,0.011*,0.023,0.01
OCCC1CN(CCCn2cccn2)CCN1Cc1ccccc1 (stereo not given),0.0049,1,28,0.01,.,-4,.,.,.,.,.,.
O=C(CSc1ncnc2c(-c3ccc(Cl)cc3)nsc12)c1ccccc1,.,0.018,78*,-0.24,-45,0,0.014*,0.028*,0.029,0.018*,?,0.01*
C=C(C)CNC(=S)NN=C1c2ccccc2-c2ccccc21,28*,1.8,70*,-0.74,.,11,0.0068,0.075*,0.046*,0.026*,0.055*,0.027*
C=C/C(C)=C/CC1C(=C)CCC2C(C)(C(=O)O)CCCC12C (stereo not given),2.3*,.,.,0.52,.,.,0.0068,0.0092*,0.031,0.012*,?,0.014*
COCCNC(=S)N/N=C(\C)c1cccc(C(F)(F)F)c1,5.8*,-0.24,-6,0.6,-21,9,0.017,0.02*,0.03,0.012*,0.019,0.015*
COc1cc(CNCCCO)ccc1OCC(=O)NC(C)(C)C,.,0.1,0,-0.41,62,-11,.,.,.,.,.,.
SMILES,KCC2 mod,ROMK mod,WT yeast gro inh,Ins promoter up,Insulin prom inh,Lmaj promast,KCC2 secondary,KCC2 bumet counter,KCC2 secondary2,HEK293 Tl flux,KCC2 retest ouab,HEK counter2
C/C(=N\NC(=O)c1cc(Br)ccc1O)c1cccs1,15*,1.3,0,-0.51,9,-6,0.0087,0.031*,0.043*,0.03*,0.037*,0.033*
Cc1ccc(NC(=O)c2cccc(F)c2)cc1S(=O)(=O)N1CCCCCC1,0.011,-1,7,0.94,.,30,.,.,.,.,.,.
Cc1ccc(C2N(c3ccccc3)C(=S)N3CCCN23)cc1 (stereo not given),.,2.4,-8,-0.91,34,10,0.0083,0.0049,0.034,0.0037,0.02,0.011
CCc1ccc(NC(=S)Nn2cnnc2)cc1,0.013,-0.47,-4,-0.18,.,-15,.,.,.,.,.,.
Cc1sc2nc(C3CC3)nc(SCC(=O)N3CCCc4ccccc43)c2c1C,8.5*,-0.059,38,-0.22,-22,94*,0.011,0.019*,0.032,0.013*,?,0.012*
O=C(NNC1=C(C(=O)C(F)(F)F)CCC1)c1ccc(Br)cc1,11*,2,10,-0.52,9,16,0.0096,0.024*,0.031,0.015*,?,0.012*
C=CCn1c(C)cc(C(=O)CSc2nnc(NC(C)C)s2)c1C,-0.14,.,-43,-0.11,-10,2,.,.,.,.,.,.
FC(F)(F)c1ccc2c(c1)[nH]c(=S)n2C1CC1,62*,1.3,18,.,0,-4,0.03*,0.17*,0.045*,0.069*,0.11*,0.027*
COC(=O)C1CCN(S(=O)(=O)c2ccc(OC)cc2)CC1,.,-0.83,4,0.08,3,-1,.,.,.,.,.,.
O=C(NCc1ccccn1)C(=O)Nc1nc(C23CC4CC(CC(C4)C2)C3)cs1,16*,0.18,71*,-1.5,.,68*,0.012,0.014*,0.034,0.026*,0.026*,0.015*
CN(Cc1nc2ccccc2c(=O)[nH]1)Cc1nc2ccsc2c(=O)[nH]1,-0.091,0.36,-20,-1.4,-22,6,.,.,.,.,.,.
Cc1ccc(OCC(=O)n2cnnc2N)c(C)c1,0.089,.,-2,-0.26,-3,-4,.,.,.,.,.,.
COc1cccc(-c2cc(C(F)(F)F)n3ncc(S(=O)(=O)c4ccccc4)c3n2)c1,0.56,.,-14,-0.57,-7,-3,.,.,.,.,.,.
